# Compound activity: PubChem BioAssay, several laboratories
# Sampled rows, rich in hits. Any-hit rate of the full collection: about 1.6%.
# eIF4H FP inh – inhibitors of RNA binding by human eIF4H; AID 2012; inhibition, % at 35 µM; eIF4H fluorescence polarization binding assay; actives 0.94% (n = 290,000);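 also: calls also rest on retests at 20 µM and on dose response follow-up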
# MLLE-PAM2 inh – inhibitors of microRNA-mediated deadenylation, human PABP1 MLLE binding; P11940; GST-MLLE / FITC-PAM2 fluorescence polarization; inhibition, % at 20 µM; actives 0.36% (n = 360,000); in the data active = inhibition above about 35%, passing the limit was not always enough;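 also: plate controls were DMSO wells with GST-MLLE for no effect and wells lacking GST-MLLE protein for full effect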
# PABP FP inh – PABP-poly(A) binding inhibition | P11940 | PABP-poly(A) RNA binding, fluorescence polarization | calls only at 35 µM | actives 1% (n = 290,000) | AID 2014;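 also: calls also rest on retests at 20 µM and on dose response follow-up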
# PERK inhibitor – human PERK inhibition, primary cell-based screen | Q9NZJ5 | CHO PERK-DD fusion, SEAP luminescence translation reporter | inhibition, % at 5.6 µM | actives 0.17% (n = 220,000);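 active = inhibition above the mean inhibition of all tested compounds plus 3 SD, set separately per screening campaign, cut at about 2.9% in these data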;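 also: PERK kinase domain activated by AP20187 dimerizer at 100 nM; 0% = DMSO with dimerizer and 100% = rapamycin at 8.4 µM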
# eIF4E 4G PPI – inhibitors of eIF4E and eIF4G interaction in translation initiation. TR-FRET eIF4E-eIF4GI(517-606) binding, 2 h. actives 0.37% (n = 220,000). P63073+Q04637. inhibition, % at 21.7 µM. AID 782;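 active = inhibition above about 30%, limit read from the data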;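 also: 0% = full FRET control wells and 100% = background wells lacking eIF4GI fragment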
# Target sequence (P63073 whole entry, looked up, the tested form may be a part): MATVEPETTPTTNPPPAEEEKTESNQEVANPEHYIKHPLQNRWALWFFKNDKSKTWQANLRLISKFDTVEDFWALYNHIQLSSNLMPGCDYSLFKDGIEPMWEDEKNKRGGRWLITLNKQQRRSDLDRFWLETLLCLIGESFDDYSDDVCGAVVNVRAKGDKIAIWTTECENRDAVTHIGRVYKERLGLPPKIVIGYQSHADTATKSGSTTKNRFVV
# Target sequence (Q04637 whole entry, looked up, the tested form may be a part): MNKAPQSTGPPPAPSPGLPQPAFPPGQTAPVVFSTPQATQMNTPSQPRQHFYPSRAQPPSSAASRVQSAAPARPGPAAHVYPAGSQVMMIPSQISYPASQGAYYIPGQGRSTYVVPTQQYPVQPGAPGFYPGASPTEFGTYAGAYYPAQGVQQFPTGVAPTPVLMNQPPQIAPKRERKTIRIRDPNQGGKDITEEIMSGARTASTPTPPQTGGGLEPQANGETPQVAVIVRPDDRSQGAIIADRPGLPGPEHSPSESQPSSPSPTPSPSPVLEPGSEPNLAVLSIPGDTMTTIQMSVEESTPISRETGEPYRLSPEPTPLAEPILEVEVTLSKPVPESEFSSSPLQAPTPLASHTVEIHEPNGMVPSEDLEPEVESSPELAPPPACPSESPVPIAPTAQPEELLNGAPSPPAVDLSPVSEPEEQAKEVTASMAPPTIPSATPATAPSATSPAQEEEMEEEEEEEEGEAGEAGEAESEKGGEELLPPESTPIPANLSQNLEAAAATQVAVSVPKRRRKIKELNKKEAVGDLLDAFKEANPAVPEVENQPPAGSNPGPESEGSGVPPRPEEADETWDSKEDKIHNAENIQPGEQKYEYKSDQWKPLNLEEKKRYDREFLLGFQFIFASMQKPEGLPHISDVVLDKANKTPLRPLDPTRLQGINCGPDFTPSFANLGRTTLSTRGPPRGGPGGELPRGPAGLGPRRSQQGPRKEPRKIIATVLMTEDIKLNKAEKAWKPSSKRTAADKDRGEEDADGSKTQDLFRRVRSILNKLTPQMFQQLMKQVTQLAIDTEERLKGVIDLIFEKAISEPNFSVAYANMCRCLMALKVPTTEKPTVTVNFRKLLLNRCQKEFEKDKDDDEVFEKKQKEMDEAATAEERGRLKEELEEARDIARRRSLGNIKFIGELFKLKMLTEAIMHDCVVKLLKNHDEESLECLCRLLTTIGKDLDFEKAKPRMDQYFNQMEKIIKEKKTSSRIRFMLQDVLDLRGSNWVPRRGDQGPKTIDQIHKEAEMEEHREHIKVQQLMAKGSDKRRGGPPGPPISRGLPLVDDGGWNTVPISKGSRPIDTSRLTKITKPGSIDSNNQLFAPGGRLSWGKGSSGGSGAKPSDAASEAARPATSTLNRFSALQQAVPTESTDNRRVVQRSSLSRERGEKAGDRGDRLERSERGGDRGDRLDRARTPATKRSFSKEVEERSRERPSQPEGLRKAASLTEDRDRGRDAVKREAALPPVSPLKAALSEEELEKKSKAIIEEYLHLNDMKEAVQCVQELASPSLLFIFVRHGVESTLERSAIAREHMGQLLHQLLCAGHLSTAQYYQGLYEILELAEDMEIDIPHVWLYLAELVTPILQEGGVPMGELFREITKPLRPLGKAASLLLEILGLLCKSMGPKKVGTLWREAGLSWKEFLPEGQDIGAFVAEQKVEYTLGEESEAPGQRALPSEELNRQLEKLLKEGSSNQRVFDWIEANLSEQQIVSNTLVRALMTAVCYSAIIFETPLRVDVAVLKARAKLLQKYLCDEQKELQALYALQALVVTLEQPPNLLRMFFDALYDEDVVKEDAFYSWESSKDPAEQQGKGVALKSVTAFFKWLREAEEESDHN
# Numbers without * were called inactive; i = inactive; ? = inconclusive; nt = no result given; + = active, no number; [ ] = another dose, or the depositor's remark. Unless noted, no rule for the calls is given here.
SMILES,eIF4H FP inh,MLLE-PAM2 inh,PABP FP inh,PERK inhibitor,eIF4E 4G PPI
CN1CCc2nc(NC(=O)c3cccc(OC(F)F)c3)sc2C1,74*,-64,+,0,1
Fc1cccc(Cl)c1CNc1ccc(N2CCCC2)cc1,15,-14,i,0,35*
O=C(NNS(=O)(=O)c1ccc(F)cc1)c1ccc(S(=O)(=O)N2CCCCC2)cc1,+,4,i,2,1
CSCCC(C(=O)N(C)CC(=O)Nc1cccc(F)c1)N1C(=O)c2ccccc2C1=O (centres undefined),nt,5,nt,nt,nt
COc1ccc(CCN2C(=O)NC(NC(C)=O)(C(F)(F)F)C2=O)cc1OC (centres undefined),-3,-5,+,0,3
Cc1ccccc1NC(=O)c1ccc2c(O)c(S(=O)(=O)c3ccccc3)c(=O)[nH]c2c1,-8,19,i,nt,nt
O=C(N/N=C/c1cn(Cc2ccccc2)c2ccccc12)c1cc(O)cc(O)c1,62*,-5,i,nt,nt
Cc1cccc(N2CCN(C(=O)Cc3cn(C)c4ccccc34)CC2)c1C,112*,19,+,-1,-3
CC(=O)OCCCn1c(C)[n+](C)c2cc(Cl)c(Cl)cc21,-16,-137,i,0,24
CC(NC(=O)Cc1ccccc1)C1COc2ccccc2O1 (centres undefined),-2,-12,i,3.1*,0
COc1ccccc1C(=O)NC(=S)N1CCc2ccccc21,-11,-12,i,1,-2
Cn1cc(Br)c(C(=O)NC2CCCCCC2)n1,80*,4,i,nt,nt
CC1CNC(=S)N(c2ccc(F)cc2)C1=O (centres undefined),nt,12,nt,nt,nt
CC(=O)Nc1c(-c2ccccc2)nc2ncccn12,1,-2,i,2,33*
Cc1sc2nc(COC(=O)c3ccc(O)cc3)[nH]c(=O)c2c1C,-17,-6,i,-1,3
COc1cccc(C(=O)NCc2ccc3[nH]c(C)cc3c2)c1,6,38*,i,1,-3
NC(COCc1ccccc1)c1csc(Nc2ccc(S(N)(=O)=O)cc2)n1 (centres undefined),nt,-22,nt,nt,nt
CC(=O)C1=C(C)NC(SCc2ccc(C#N)cc2)=C(C#N)C1c1ccco1 (centres undefined),72,-2,i,1,44*[fluorescence artefact?]
O=c1c2ccccc2nnn1CSc1nc2ccccc2[nH]1,-5,-7,i,-1,2
C/C(=N\NC(=S)NCCc1ccccc1)c1ccc(O)cc1O,1,40*,i,nt,nt
CCN(CCO)c1nc(SC)nc2c1sc1nc(-c3ccco3)c3c(c12)CCC3,85*,21,+,1,4
O=S(=O)(Nc1ccccn1)c1ccc(Cl)cc1,-11,7,i,1,6
Cc1c(NC(=O)CSCc2ccc(Br)cc2)c(=O)n(-c2ccccc2)n1C,+,-14,+,0,-2
N=C1/C(=C\c2ccc(SCc3ccccc3)o2)C(=O)N=C2SC(CC(=O)N3CCOCC3)=NN12,30,-36,i,0,-1
COc1cccc(NC(=O)CSC(N)=O)c1,5,38*,i,1,2
SMILES,eIF4H FP inh,MLLE-PAM2 inh,PABP FP inh,PERK inhibitor,eIF4E 4G PPI
C[n+]1ccccc1/C=C/c1ccc(C#N)cc1,41,-93,+,nt,nt
CC(=O)Nc1ccc(N=Cc2c(O)c(C(=O)Nc3ccccc3)cc3ccccc23)cc1,?,nt,i,1,30*
Cc1ccc(-n2c(-c3ccco3)n[nH]c2=S)cc1,-6,-1,i,1,-1
O=C(Nc1ccc(N2CCCCC2)cc1)c1ccc([N+](=O)[O-])o1,74*,-7,+,nt,nt
COc1ccc(CNC(=O)C2Cc3cc(S(=O)(=O)N4CCCC4)ccc3N2C(C)=O)c(OC)c1 (centres undefined),4,2,i,nt,nt
Cc1onc(-c2ccccc2)c1C(=O)N/N=C/c1ccc([N+](=O)[O-])s1,58*,12,+,-1,2
O=S(=O)(Nc1cccc(S(=O)(=O)N2CCCCCC2)c1)c1ccc(F)cc1F,nt,-18,nt,nt,nt
COc1ccc(C(=O)NC(=S)N2CCCc3ccccc32)cc1OC,7,41*,i,1,3
